From the supplement of paper PMC10849652
Of roughly 7,900 targets only a part is listed; those with a hit were picked by preference. About 0.6% of all pairs of compound and target were hits.

Compound: CN1C2=C(C3=C1C(=O)N(N=C3)CC4=CC(=CC=C4)N)SC(=C2)S(=O)C
Test: log2 fold change, soluble protein after heating vs DMSO (PISA); higher = thermal stabilisation; K562 cells, 10 uM, 30 min; active = over 0.2 and 3.5 SD of the protein, either way, in both replicates (recomputed)
Procedure, shortened: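 Thermal stability values are relative to control samples and come from duplicates. They are expressed as log2 fold changes. For measurement, K562 cells (2×10^6 cells/mL) received 10 μM compound for 30 min, and aliquots were heated for 3 min over 48°C-58°C, pooled, and extracted at 4°C in PBS with 0.5% NP-40. Soluble protein, the supernatant after 21,000xg for 90 min, was quantified by TMTpro 16plex LC-MS/MS with equalised channel sums.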

UniProt Q02224, sequence (Q02224 whole entry, looked up): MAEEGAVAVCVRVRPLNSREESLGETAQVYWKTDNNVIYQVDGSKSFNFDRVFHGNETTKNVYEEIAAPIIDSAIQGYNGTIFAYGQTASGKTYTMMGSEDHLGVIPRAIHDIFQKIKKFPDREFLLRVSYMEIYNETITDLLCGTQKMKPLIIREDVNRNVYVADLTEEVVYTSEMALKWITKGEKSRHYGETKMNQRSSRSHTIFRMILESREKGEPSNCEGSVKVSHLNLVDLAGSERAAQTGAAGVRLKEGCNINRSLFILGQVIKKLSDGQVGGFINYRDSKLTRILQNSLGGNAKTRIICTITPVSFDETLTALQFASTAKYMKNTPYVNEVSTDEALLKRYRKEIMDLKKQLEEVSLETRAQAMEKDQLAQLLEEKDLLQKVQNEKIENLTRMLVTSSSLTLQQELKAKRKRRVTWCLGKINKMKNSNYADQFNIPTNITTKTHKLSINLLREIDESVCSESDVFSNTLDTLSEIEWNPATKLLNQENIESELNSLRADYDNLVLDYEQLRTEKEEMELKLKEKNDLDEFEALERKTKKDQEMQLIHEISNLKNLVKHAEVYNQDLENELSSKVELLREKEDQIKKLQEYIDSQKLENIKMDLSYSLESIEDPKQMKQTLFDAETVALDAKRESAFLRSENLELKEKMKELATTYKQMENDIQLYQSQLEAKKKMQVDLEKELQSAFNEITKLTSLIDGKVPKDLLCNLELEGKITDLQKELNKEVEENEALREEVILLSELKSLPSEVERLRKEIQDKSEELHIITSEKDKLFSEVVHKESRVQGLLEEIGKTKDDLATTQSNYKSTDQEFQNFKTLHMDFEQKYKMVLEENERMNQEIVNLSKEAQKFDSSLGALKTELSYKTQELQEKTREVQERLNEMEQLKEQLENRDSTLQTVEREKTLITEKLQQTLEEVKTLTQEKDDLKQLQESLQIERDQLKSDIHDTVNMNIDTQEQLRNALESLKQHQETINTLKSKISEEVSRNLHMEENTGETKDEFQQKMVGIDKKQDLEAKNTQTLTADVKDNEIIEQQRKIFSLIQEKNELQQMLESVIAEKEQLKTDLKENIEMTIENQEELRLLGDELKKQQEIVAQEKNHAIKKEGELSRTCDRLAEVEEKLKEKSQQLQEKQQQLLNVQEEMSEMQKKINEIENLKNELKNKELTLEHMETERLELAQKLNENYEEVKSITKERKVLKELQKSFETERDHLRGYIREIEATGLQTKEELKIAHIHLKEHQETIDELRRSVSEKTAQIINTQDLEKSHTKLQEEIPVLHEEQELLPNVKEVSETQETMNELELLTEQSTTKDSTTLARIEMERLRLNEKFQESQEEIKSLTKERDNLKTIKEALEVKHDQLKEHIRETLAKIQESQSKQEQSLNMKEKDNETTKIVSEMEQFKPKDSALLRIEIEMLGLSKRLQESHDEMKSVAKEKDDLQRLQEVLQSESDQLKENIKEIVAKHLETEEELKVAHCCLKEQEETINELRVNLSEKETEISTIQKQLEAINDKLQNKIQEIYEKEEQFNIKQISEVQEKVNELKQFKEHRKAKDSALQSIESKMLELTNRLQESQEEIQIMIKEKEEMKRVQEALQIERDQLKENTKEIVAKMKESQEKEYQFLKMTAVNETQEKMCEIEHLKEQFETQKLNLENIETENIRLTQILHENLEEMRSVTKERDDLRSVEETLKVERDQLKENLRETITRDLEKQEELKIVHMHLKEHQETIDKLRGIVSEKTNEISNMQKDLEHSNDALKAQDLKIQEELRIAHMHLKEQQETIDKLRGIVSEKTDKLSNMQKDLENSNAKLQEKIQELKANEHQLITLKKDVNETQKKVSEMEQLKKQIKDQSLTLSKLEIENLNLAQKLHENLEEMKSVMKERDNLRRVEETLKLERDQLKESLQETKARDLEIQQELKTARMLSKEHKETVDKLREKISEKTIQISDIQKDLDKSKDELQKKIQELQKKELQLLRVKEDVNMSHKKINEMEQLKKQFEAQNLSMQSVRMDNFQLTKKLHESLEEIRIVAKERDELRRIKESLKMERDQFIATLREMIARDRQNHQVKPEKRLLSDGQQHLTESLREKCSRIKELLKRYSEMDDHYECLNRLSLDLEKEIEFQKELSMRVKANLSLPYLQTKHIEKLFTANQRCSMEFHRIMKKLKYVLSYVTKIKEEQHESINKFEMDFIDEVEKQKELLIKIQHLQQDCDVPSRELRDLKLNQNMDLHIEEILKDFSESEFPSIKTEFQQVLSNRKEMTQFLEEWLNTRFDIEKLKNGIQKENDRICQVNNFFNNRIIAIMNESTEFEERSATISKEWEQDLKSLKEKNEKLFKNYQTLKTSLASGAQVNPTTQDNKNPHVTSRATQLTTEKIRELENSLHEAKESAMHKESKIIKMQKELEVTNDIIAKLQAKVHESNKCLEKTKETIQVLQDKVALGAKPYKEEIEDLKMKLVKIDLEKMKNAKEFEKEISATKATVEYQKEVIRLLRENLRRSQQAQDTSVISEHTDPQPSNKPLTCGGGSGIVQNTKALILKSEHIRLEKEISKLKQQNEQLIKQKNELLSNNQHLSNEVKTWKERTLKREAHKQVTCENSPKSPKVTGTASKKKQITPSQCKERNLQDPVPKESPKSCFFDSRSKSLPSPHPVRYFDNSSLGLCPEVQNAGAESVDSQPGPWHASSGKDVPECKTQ
UniProt Q96G28, sequence (Q96G28 whole entry, looked up): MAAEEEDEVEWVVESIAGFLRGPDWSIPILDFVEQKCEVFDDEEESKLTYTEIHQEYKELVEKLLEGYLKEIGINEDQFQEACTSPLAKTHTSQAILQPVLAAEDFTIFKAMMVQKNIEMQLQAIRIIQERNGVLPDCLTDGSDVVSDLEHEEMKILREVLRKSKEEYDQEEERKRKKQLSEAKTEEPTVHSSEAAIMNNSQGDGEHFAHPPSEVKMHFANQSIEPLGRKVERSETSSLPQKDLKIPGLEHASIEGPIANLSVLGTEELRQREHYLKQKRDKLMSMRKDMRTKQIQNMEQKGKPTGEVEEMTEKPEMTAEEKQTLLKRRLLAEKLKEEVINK
UniProt Q9Y2V0, sequence (Q9Y2V0 whole entry, looked up): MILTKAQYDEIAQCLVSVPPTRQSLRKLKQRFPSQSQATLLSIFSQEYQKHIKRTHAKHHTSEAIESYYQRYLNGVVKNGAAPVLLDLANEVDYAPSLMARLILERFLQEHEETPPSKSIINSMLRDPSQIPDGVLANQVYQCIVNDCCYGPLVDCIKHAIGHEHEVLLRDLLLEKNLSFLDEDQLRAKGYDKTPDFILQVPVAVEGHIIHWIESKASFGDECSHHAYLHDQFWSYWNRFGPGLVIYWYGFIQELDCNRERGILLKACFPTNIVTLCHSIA
UniProt Q92851, sequence (Q92851 whole entry, looked up): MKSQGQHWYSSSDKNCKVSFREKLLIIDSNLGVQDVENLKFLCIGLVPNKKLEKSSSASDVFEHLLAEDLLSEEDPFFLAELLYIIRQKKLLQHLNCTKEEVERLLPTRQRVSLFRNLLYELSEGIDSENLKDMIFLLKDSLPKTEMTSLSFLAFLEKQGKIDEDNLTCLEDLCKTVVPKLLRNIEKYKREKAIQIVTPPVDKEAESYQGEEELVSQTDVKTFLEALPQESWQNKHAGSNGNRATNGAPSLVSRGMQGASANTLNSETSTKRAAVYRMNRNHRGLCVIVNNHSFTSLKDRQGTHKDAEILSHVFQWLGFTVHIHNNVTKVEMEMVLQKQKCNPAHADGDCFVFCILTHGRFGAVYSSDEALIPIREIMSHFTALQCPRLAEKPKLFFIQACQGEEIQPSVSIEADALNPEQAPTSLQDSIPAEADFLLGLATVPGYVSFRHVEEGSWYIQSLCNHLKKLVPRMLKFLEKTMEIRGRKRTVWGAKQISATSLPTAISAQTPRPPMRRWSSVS
UniProt Q9P0B6, sequence (Q9P0B6 whole entry, looked up): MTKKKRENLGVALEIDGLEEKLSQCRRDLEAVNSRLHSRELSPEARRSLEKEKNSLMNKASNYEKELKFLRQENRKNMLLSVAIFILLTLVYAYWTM
UniProt Q9BSQ5, sequence (Q9BSQ5 whole entry, looked up): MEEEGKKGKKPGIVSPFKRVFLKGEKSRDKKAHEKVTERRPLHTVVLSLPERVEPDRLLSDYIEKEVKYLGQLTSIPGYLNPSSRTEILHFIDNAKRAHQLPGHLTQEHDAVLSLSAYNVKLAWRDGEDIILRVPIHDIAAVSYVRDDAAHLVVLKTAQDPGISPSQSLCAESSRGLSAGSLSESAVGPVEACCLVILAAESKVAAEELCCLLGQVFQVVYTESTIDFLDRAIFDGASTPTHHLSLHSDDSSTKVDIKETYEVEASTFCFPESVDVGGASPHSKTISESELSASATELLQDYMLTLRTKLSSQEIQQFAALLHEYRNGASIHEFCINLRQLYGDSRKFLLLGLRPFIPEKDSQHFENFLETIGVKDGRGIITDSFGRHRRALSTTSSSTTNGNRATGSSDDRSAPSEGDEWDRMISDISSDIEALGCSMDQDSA
UniProt Q86X95, sequence (Q86X95 whole entry, looked up): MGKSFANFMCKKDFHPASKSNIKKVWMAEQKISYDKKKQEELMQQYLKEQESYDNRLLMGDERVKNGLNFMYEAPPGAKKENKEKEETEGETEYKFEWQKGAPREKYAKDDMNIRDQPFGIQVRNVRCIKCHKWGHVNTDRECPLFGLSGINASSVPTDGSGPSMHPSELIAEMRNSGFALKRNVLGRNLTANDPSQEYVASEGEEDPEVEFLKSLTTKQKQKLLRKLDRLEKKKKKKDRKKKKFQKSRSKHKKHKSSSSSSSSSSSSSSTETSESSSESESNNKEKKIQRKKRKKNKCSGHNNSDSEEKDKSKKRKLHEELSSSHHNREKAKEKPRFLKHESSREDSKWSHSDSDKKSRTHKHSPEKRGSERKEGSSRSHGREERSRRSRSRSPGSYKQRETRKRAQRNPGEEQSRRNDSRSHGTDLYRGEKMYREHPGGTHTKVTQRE
UniProt Q7Z4R8, sequence (Q7Z4R8 whole entry, looked up): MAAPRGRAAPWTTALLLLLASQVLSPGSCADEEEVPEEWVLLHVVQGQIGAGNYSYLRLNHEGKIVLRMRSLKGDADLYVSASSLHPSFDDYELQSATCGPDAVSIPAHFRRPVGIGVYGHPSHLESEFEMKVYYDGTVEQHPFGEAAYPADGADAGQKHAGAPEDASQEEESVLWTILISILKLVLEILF

log2 fold change, inactive:
CFAP36 isoform 2 (UniProt Q96G28) 0.051, CHPT1 (UniProt Q8WUD6) 0.047, CENPE (UniProt Q02224) -0.255, C22orf39 (UniProt Q6P5X5) 0.043, CASP10 isoform 4 (UniProt Q92851) 0.023, COX7B (UniProt P24311) 0.015, CCM2 isoform 2 (UniProt Q9BSQ5) -0.012, CCNT2 (UniProt O60583) 0.023, CRTC1 isoform 2 (UniProt Q6UUV9) -0.153, CDK5 (UniProt Q00535) -0.014, C15orf41 (UniProt Q9Y2V0) 0.019, CCDC167 (UniProt Q9P0B6) -0.095, C6orf120 (UniProt Q7Z4R8) -0.245, C9orf72 (UniProt Q96LT7) -0.094, C19orf54 (UniProt Q5BKX5) -0.177, CDK19 (UniProt Q9BWU1) 0.003, CASP9 (UniProt P55211) 0.001, COG2 (UniProt Q14746) 0.302, CCNC (UniProt P24863) 0.032, CCNDBP1 (UniProt O95273) 0.013, CIR1 (UniProt Q86X95) 0.234, CDK8 (UniProt P49336) -0.025, COX17 (UniProt Q14061) -0.146
